Assay results taken from PubChem BioAssay AID1851 (National Center for Advancing Translational Sciences (NCATS), 2009).
“And” between values parts separate entries of the source, which are not always exact repeats. Identical values can stand only once. In all, about 16,000 compounds went through this assay and about 5,700 (36%) were called active. Another 24% or so got no clear call; they are omitted. Some of the results follow. Values without a mark were called inactive. Calls come from the whole dose curve; as a rule, active = well fitted curve in the direction sought with a large enough effect; inconclusive = small, poorly fitted or top-dose-only effect, or effect the other way; inactive = no such curve, though single readings can be large or run the other way.

Target: Cytochrome P450 1A2 (Homo sapiens) (UniProt P05177)
Sequence (P05177 whole entry, looked up): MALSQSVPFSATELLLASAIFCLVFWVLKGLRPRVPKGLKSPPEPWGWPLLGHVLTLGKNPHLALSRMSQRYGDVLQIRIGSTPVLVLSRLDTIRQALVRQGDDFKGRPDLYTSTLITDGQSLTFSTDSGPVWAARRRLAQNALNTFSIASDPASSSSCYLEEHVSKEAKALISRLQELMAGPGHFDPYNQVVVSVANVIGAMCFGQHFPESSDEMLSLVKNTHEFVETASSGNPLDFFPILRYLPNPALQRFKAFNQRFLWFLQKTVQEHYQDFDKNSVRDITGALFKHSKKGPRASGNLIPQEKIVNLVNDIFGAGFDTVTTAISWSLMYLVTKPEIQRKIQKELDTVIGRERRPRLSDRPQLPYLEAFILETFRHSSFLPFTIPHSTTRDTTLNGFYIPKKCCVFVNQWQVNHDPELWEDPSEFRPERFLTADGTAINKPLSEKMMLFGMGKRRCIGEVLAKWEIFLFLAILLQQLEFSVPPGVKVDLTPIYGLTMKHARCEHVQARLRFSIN
Test: Cytochrome panel assay with activity outcomes
Settings: recombinant CYP, pro-luciferin dealkylation, luminescence, p450-cyp1a2; series mostly up to 57.1 µM
% is set by controls: 0 for no effect and ±100 for the full control effect.

Row | SMILES | AC50 | activity, negative = inhibition
1 | CC(C)N1CCN(c2ccncc2S(=O)(=O)N2CCCCC2)CC1 |  | -16.9% [at 2.29 µM]
2 | CCOc1nc(NCCN2CCOCC2)nc(Nc2ccc(C)cc2)n1 | inactive | 
3 | CC(C)N=c1cc2n(-c3ccc(Cl)cc3)c3ccccc3nc-2cc1Nc1ccc(Cl)cc1 | inactive | 
4 | C/C(CCc1ccc2c(c1)OCO2)=N\N=C1\NC(=O)CC(C(=O)Nc2ccccc2)S1 (stereo not drawn) | 15.8 µM (active) | 
5 | c1ccc(CNc2nc(-c3ccoc3)nc3ccccc23)cc1 | 0.631 µM (active) | 
6 | Cn1cccc1C(=O)N1CCC[C@@]2(CCN(C(c3ccccc3)c3ccccc3)C2)C1 | 20 µM (active) | 
7 | Clc1ccc(-c2nnc(-c3cccc4ccccc34)o2)cc1Cl | 2 µM (active) | 
8 | Cc1ccc(-c2[nH]n3c(=O)c4c(nc3c2C)CCCC4)cc1 | 2.51 µM (active) | 
9 | Cn1c(SCC(=O)Nc2ccccc2)nc(O)cc1=O | inactive | 
10 | Cc1nc(NC(N)=S)sc1C(=O)Nc1ccccc1 | 8.91 µM (active) | 
11 | CNC(=O)c1ccc(-c2sc3nc(N4CCOCC4)c4c(c3c2N)CC(C)(C)OC4)o1 | inactive | 
12 | O=C(NCC(c1cccs1)N1CCOCC1)c1ccco1 (stereo not drawn) | inactive | 
13 | CNc1cc(-c2ccccc2C)ncn1 | 10 µM (active) | 
14 | COCCn1c(=O)c(C)nc2cnc(N3CCN(C)CC3)nc21 | 15.8 µM (active) | 
15 | CCOC(=O)CSc1cc(C(F)(F)F)nc(-c2ccccn2)n1 | 2.24 µM (active) | 
16 | Oc1ccc(Cc2cc(Cl)cc(Cl)c2O)cc1Cl | 1.58 µM (active) | 
17 | COc1cc(-c2nnc(SCC3(c4ccccc4)OCCO3)o2)cc(OC)c1OC | 12.6 µM (active) | 
18 | Cc1nc2cnc(Nc3ccccc3)nc2n(C)c1=O | 1.26 µM (active) | 
19 | COc1cccc(-c2cncnc2NCc2cccc(C)c2)c1 | 2 µM (active) | 
20 | CN(C)C(=O)c1ccc(-c2cncnc2NCCc2cnc[nH]2)cc1 | 12.6 µM (active) | 
21 | CCC1(C)CC(CCNS(=O)(=O)c2ccc(C)cc2)(c2ccc(C)cc2)CCO1 (stereo not drawn) | inactive | 
22 | COC(=O)N1CCC2(CC1)CCN(c1ccccc1)CC2 | inactive | 
23 | CC(=O)N(/N=C1\Sc2ccccc2C1=O)c1ccccc1 | 2.24 µM (active) | 
24 | Cc1ccccc1Cn1cc(NC(=O)CSc2nc3c(c(C(F)(F)F)n2)CCc2ccccc2-3)cn1 | 7.08 µM (active) | 

Row | SMILES | AC50 | activity, negative = inhibition
25 | CC(=O)Oc1ccc(C(c2ccc(OC(C)=O)cc2)c2ccccn2)cc1 | inactive | 
26 | CNCCCCCCCCSc1nc(C(C)C)ccc1C(=O)c1cccs1 | 31.6 µM (active) | 
27 | CN(C)CCNS(=O)(=O)N(C)C |  | -3% [at 11.4 µM]
28 | CCCNC(=O)OC[C@@H]1O[C@H](CCO/N=C(\C)CCN2CCc3nc(CC)c(CC)cc3C2)C=C[C@@H]1Oc1ccc(OC)cc1 |  | -0.5% [at 11.4 µM]
29 | Cc1ccc(C(=O)/C=C2\NCC(C)NC2=O)cc1 (stereo not drawn) | 15.8 µM (active) | 
30 | Cc1ccc(CNC(=O)Cn2c(=O)oc3ccccc32)o1 | 12.6 µM (active) | 
31 | COc1ccc2cc(C)c3nnc(SCC(=O)Nc4nc(-c5ccccc5)cs4)n3c2c1 | inactive | 
32 | COCC(=O)N1CCC2(CC1)CCN(c1cccc(-c3ccccc3)c1)CC2 | 5.01 µM (active) | 
33 | COC(=O)C1CCN(c2cc(=O)n(C3CCCCC3)c(=O)[nH]2)CC1 | inactive | 
34 | Cc1ccc(OCC(=O)NNC(=O)c2cc3ccccc3o2)cc1 | inactive | 
35 | N=C(N)SCCc1ccc(CCSC(=N)N)cc1 | inactive | 
36 | CC1(C)Cc2c(sc3nc(SCC(=O)NCc4ccccc4)n(-c4ccccc4)c(=O)c23)CS1 | inactive | 
37 | Cc1cc(C(C)(C)C)cc(CNC2CCCCC2)c1O | 3.16 µM (active) | 
38 | CCNC(=O)C1CC(=O)OC12CCCCC2 (stereo not drawn) | inactive | 
39 | CN(C)c1ncc2nc(-c3ccc(Cl)cc3)c(=O)n(Cc3ccc(F)cc3)c2n1 | 5.01 µM (active) | 
40 | Nc1nc2c(c(=O)[nH]1)CN(c1ccc(S(N)(=O)=O)cc1)CN2 |  | 8.8% [at 2.29 µM]
41 | CCN(CC)CCOC(=O)c1ccc(N)cc1 | inactive | 
42 | C=CCOc1c(Br)cc(CNc2ccc(NC(=O)C(C)C)c(OC)c2)cc1OC | 15.8 µM (active) | 
43 | Nc1ccccc1SCc1csc(-c2ccc(Cl)cc2)n1 | 0.631 µM (active) | 
44 | Cc1ccc(S(=O)(=O)N[C@H]2COC(=O)C/C=C\[C@@H](C)COC(=O)C/C=C\[C@@H]2C)cc1 |  | 0.253% [at 11.4 µM] and 8.99% [at 11.4 µM]
45 | COc1ccc(N(C)C(=O)c2ccc3nc(-c4ccccc4)c(-c4ccccc4)nc3c2)cc1 | inactive | 
46 | CCN[C@@H]1C[C@H](C)S(=O)(=O)c2sc(S(N)(=O)=O)cc21 | inactive | 
47 | c1cncc(CNc2cc(-c3ccoc3)ncn2)c1 | 3.16 µM (active) | 
48 | CN(C)S(=O)(=O)c1cc([N+](=O)[O-])ccc1N1CCCCCC1 | 14.1 µM (active) | 

Row | SMILES | AC50 | activity, negative = inhibition
49 | Cc1noc(C)c1C(=O)N1CCC2(CCN(Cc3ccccc3)CC2)CC1 | inactive | 
50 | Cc1ccc(N=Nc2ccc(N)cc2C)c(S(N)(=O)=O)c1 | 0.501 µM (active) | 
51 | O=C(CSC1=NCCS1)N1CCN(c2ccc(Cl)cc2)CC1 | 14.1 µM (active) | 
52 | Clc1ccc(-c2cc3ccccc3[nH]2)cc1 | 0.501 µM (active) | 
53 | CN(CCOc1ccc(C[C@H](Nc2ccccc2C(=O)c2ccccc2)C(=O)O)cc1)c1ccccn1 | inactive | 
54 | C/C(CC(=O)NC1CCCC1)=N\NC(=O)Cc1cccs1 | inactive | 
55 | CCOc1ccc(/C(O)=C2\C(=O)C(=O)N(CCOCCO)C2c2ccccc2OC)cc1 (stereo not drawn) | inactive | 
56 | FC(F)(F)c1ccccc1-c1nccc(NCc2cccs2)n1 | 1.26 µM (active) | 
57 | Cc1ccc(-n2c(C)cc(C(=S)N3CCOCC3)c2C)cc1C | inactive | 
58 | c1ccc2cc(Sc3ncnc4c3oc3ccccc34)ccc2c1 | 1.58 µM (active) | 
59 | FC(F)(F)c1nc2ccccc2nc1N/N=C\c1ccccc1 | 0.562 µM (active) | 
60 | CN(C)S(=O)(=O)c1cccc(NC(=O)COC(=O)c2ccc(Br)o2)c1 | 14.1 µM (active) | 
61 | CCOc1cc2[nH]c(=S)n(CCCC(=O)NCc3ccco3)c(=O)c2cc1OCC | inactive | 
62 | Cc1nc(N=Nc2cc(S(=O)(=O)O)ccc2S(=O)(=O)O)c(COP(=O)(O)O)c(C=O)c1O | inactive | 
63 | Cc1c(C)n(C(=O)CN2CCC(C)CC2)c2ccccc12 | 4.47 µM (active) | 
64 | Cc1nc2c(c(-c3ccccc3)c1C#N)C(=O)c1ccccc1-2 | 0.2 µM (active) | 
65 | COc1cccc(Cn2c(=O)c(-c3ccccc3)nc3cnc(N4CCN(C)CC4)nc32)c1 | inactive | 
66 | COc1ccc(CC(=O)Nc2ccc(-c3noc(-c4cccc(OC)c4)n3)cc2)cc1 | inactive | 
67 | CC(C)(C)NC[C@H](O)c1cc(O)cc(O)c1 | inactive | 
68 | CCOC(=O)N1CCN(c2nc(-c3cccs3)cc(C(F)(F)F)n2)CC1 | 2.82 µM (active) | 
69 | O=C(Cc1c[nH]c2ccccc12)OCC(=O)c1ccccc1 | 12.6 µM (active) | 
70 | Cc1cc(C(F)F)n2nc(C(=O)Nc3sc4c(c3C#N)CCC(C)C4)nc2n1 (stereo not drawn) | inactive | 
71 | CC(C)[C@@H](OCc1ccccc1)[C@H](C)/C=N\O[C@@H](C)c1cn([C@H](CO)Cc2ccccc2)nn1 |  | -2.54% [at 11.4 µM] and -7.97% [at 11.4 µM]
72 | CCCCn1c(SCC(N)=O)nc2ccc(N3CCOCC3)cc2c1=O | 4.47 µM (active) | 

Row | SMILES | AC50 | activity, negative = inhibition
73 | Cc1cccc(OCCn2c(S(=O)(=O)O)nc3ccccc32)c1 | inactive | 
74 | C=CCSC[C@@H]1Nc2cc(Cl)c(S(N)(=O)=O)cc2S(=O)(=O)N1 |  | -13.5% [at 25.6 µM]
75 | COc1cc2nc(N3CCN(C(=O)OCc4ccccc4)[C@H](C(=O)NC(C)(C)C)C3)nc(N)c2cc1OC | inactive | 
76 | CN(C)c1ncc2nc(CCc3ccccc3)c(=O)n(CCc3ccccc3)c2n1 | 6.31 µM (active) | 
77 | O=C(CSc1nnc(Cn2nnc3ccccc32)o1)Nc1cccc(Cl)c1 | 12.6 µM (active) | 
78 | O=C(c1cc(Br)ccc1O)c1cc(Br)ccc1O | 1 µM (active) | 
79 | CNc1cc(CSC)nc(SCc2ccc(Cl)c(Cl)c2)n1 | 4.47 µM (active) | 
80 | CC(C)NC(=O)N1CCCC2(CCN(S(=O)(=O)c3ccccc3)CC2)C1 | inactive | 
81 | Cc1cccc(C(=O)O/N=C(\N)c2cccc([N+](=O)[O-])c2)c1 | 2.51 µM (active) | 
82 | CCCCNC(=O)CSc1nc2ccccc2c(=O)n1CCNC(C)=O | inactive | 
83 | O=C(O)[C@@H]1[C@@H]2C[C@@H]3[C@@H](OC(=O)[C@@H]31)[C@H]2Br |  | -4.92% [at 11.4 µM]
84 | Cc1ccc(/C=C2\Sc3ccccc3C2=O)s1 | 1.78 µM (active) | 
85 | Oc1cc(O)c2c(c1)O[C@H](c1ccc(O)c(O)c1)[C@H](O)C2 | inactive | 
86 | Cc1ccc(-c2ncccc2OC(=O)C23CC4CC(CC(C4)C2)C3)cc1 | 14.1 µM (active) | 
87 | CCCCCCN1C=CC(=C/C=C(\C#N)C(=O)OCC)C=C1 | inactive | 
88 | CC(=O)OC[C@@H]1O[C@@H](O/N=C2/C[C@@H](O)[C@@H](O)[C@@H]3[C@@H]4C(=O)N(Cc5ccc6c(c5)OCO6)C(=O)[C@H]4CC[C@@H]23)[C@H](OC(C)=O)[C@H](OC(C)=O)[C@@H]1OC(C)=O |  | -15% [at 11.4 µM]
89 | O=C(Oc1cccc(Br)c1)c1cccnc1 | 12.6 µM (active) | 
90 | Cc1ccc(C)n1C(Cc1ccccc1)C(=O)O (stereo not drawn) |  | 6.11% [at 11.4 µM]
91 | CN1CCN(c2ncnc3ccc(-c4ccc(C(=O)N(C)C)cc4)cc23)CC1 | inactive | 
92 | CC(=O)OC[C@@H]1O[C@@H](O/N=C2/C[C@@H](O)[C@@H](O)[C@@H]3[C@H]4C(=O)N(c5ccc(F)cc5F)C(=O)[C@@H]4CC[C@H]23)[C@H](OC(C)=O)[C@H](OC(C)=O)[C@@H]1OC(C)=O |  | -3.19% [at 11.4 µM]
93 | c1ccc(-c2nc(NCCCn3ccnc3)c3oc4ccccc4c3n2)cc1 | 0.0398 µM (active) | 
